# Only some compounds are listed: those with a hit (about 7.3% of all), similar ones and a draw of the others.
# Tau fluor cs = counter-screen for tau fibril formation inhibitors; tau K18 P301L Alexa594 fluorescence, heparin fibrillization; Potency, µM (highest dose often 57.7 µM), inactives show at the top dose activity change, negative = decrease; actives 0.93% (n = 280,000); AID 1463; further: nearly all actives have a fitted effect of over 55% in size
#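 Human K18 P301L tau (15 uM unlabeled plus 0.24 uM Alexa 594-labeled, final) in 100 mM sodium acetate pH 7 was mixed with compound and 20 uM heparin and incubated 6 hr at 37 C.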
# VP16 counter = Gal4-VP16 reporter inhibition counter-screen; Drosophila S2 Gal4-VP16 UAS-luciferase, luminescence, 20 h; Potency, µM (titrated, usually from 53.6 µM), without a hit: at the highest dose activity, negative = inhibition, hits mostly inhibitors; actives 3.5% (n = 310,000); AID 2546;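 further: Gal4-VP16 expression switched on by copper sulfate through the metallothionein promoter; nearly all actives have a fitted effect of over 50% in size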
# Tau ThT inhib = blocks human tau fibril formation measured by thioflavin T | P10636 | actives 2.1% (n = 270,000) | Potency, µM (top dose mostly 57.4 µM), without a hit: at the top dose activity, negative = inhibition, most hits filed as inhibitors | recombinant tau K18 P301L (four-repeat tau fragment), heparin-induced fibrillization, ThT fluorescence; further: nearly all actives have a fitted effect of over 55% in size
# Target sequence (P10636 561-689 P618L limits assumed): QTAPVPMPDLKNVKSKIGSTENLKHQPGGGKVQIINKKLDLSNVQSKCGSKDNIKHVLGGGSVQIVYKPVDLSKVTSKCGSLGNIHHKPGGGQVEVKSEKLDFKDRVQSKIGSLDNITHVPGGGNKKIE
#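 Heparin-induced fibrillization of the P301L-mutant K18 repeat-domain fragment of human tau was followed by ThT binding in quantitative high-throughput format.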
# Tau fibril FP = blocks human tau fibril formation measured by polarization; P10636; K18 P301L tau heparin fibrillization, Alexa594 FP, 6 h; Potency, µM (titrated, usually from 57.7 µM), for the others: at the top dose activity, negative = inhibition, hits mostly inhibitors; actives 0.39% (n = 280,000); AID 1468; further: nearly all actives have a fitted effect of over 55% in size
#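 Compound effects on tau fibrillization are measured by Alexa 594 fluorescence polarization (ex 555, em 632 nm). K18 P301L tau is used at 15 uM with 0.24 uM labeled tracer, and 20 uM heparin induces aggregation over 6 hr at 37 C.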
# RORg inh = ROR gamma (mouse) transcription inhibition. P51450. Drosophila S2 Gal4-RORgamma UAS-luciferase reporter, 20 h. Potency, µM (highest dose often 53.6 µM), without a hit: at the top dose activity change, negative = inhibition, most hits filed as inhibitors. actives 5.4% (n = 310,000). AID 2551; further: nearly all actives have a fitted effect of over 60% in size
# Target sequence (P51450 whole entry, looked up, the tested form may be a part): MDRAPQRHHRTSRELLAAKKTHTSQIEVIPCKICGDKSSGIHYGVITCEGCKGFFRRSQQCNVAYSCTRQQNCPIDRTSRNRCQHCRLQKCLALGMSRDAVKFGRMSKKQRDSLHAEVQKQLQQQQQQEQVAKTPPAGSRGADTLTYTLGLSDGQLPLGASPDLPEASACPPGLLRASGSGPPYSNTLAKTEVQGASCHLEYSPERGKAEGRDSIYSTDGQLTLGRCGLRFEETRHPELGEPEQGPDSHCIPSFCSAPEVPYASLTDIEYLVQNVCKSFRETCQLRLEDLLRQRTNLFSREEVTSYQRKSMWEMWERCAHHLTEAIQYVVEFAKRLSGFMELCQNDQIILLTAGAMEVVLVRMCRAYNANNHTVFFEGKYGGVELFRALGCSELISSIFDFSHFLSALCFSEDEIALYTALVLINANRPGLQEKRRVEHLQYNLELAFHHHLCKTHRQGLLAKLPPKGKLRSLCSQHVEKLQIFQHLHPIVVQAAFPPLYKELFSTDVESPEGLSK
#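 Luminescence from a UAS-regulated Photinus luciferase reporter in stably transfected Drosophila Schneider cells is measured; decreased signal marks ROR gamma inhibition. Fusion expression is induced by 700 uM copper sulfate for 20 hr.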
# The depositor's hits bear a star; ? = inconclusive; / = not tested or not shown; [ ] = another dose, or the depositor's remark. The call rests on the fitted dose curve; in most records, active means well fitted curve in the direction sought with a large enough effect; inconclusive means small, poorly fitted or top-dose-only effect, or another doubt; inactive means no such curve, though single readings can be large; an effect the other way counts as inactive or inconclusive. On the % scale 0 is the no-effect control and ±100 the full control effect; potency means the concentration at half of the fitted maximal effect.
SMILES,Tau fluor cs,VP16 counter,Tau ThT inhib,Tau fibril FP,RORg inh
Cn1c(NC(=O)c2ccc(F)cc2)nc2ccccc21,/,1.26µM*,/,/,0.447µM*
Cc1ccsc1-c1n[nH]c(=S)n1CC(C)C,-12.8%,6.31µM*,?,3.2%,2.82µM*
O=[N+]([O-])c1ccc(Cl)c2c1C1C=CCC1C(c1ccccn1)N2 (configuration not stated),?,2.9%,25.1µM*,?,2.7%
COc1ccc(C(=O)NN/C(C)=C/C(=O)c2ccccc2)cc1,/,5.01µM*,/,/,6.31µM*
CCOC(=O)c1ccc(NC(=O)CC2Sc3ncnn3C2=O)cc1 (configuration not stated),-3.6%,22.4µM*,?,4.7%,?
Cc1cc(C(=O)Nc2nc3c(s2)CCCC3)cs1,-16.3%,6.31µM*,?,-13.1%,?
CCC[C@@H]1CC(C(=O)NC(C2O[C@H](SC)C(OP(=O)(O)O)[C@H](O)[C@H]2O)[C@H](C)Cl)N(C)C1 (some centres not stated),/,-2.3%,/,/,9.3%
CSc1ccc(/C=C/c2ccc3cccc(O)c3n2)cc1,?,?,?,-2.0%,4.47µM*
CC(=O)N1CCn2c3c(c4cc(C)ccc42)CCCC31 (configuration not stated),-19.1%,-5.7%,-18.5%,9.7%,15.5%
CC(=O)N1CCCc2cc(S(=O)(=O)N3CCC(N(C)C(C)C)CC3)ccc21,-8.1%,/,-3.6%,-1.9%,/
Cc1ccc(Cl)cc1NC(=O)C(Cc1ccccc1)N1C(=O)C2C3CCC(C3)C2C1=O (configuration not stated),-12.9%,79.4µM*,-1.7%,-2.1%,-20.0%
Cc1nc(N2CCc3ccccc3C2)[nH]c(=O)c1Cc1ccccc1,0.6%,1.7%,3.9%,3.0%,43.6%
CCOC(=O)C1=C(C)N(CC)C(=S)NC1c1ccc(Cl)cc1 (configuration not stated),-17.7%,6.31µM*,-7.7%,-11.1%,7.08µM*
O=C(N/N=C/c1sc(N2CCOCC2)nc1-c1ccccc1)c1ccccc1O,?,2.82µM*,?,?,2.24µM*
Cc1cccc(N2C(=O)CC(Sc3nc(-c4ccccc4)c4cc(Cl)ccc4n3)C2=O)c1 (configuration not stated),-12.5%,?,-11.8%,-9.8%,2.82µM*
Cn1c(CNc2nc3ccccc3n2C)nc2ccccc21,-5.4%,-3.4%,-5.0%,-1.8%,-4.9%
COc1ccc(C2=C/C(=C\c3ccccc3OC(C)=O)C(=O)O2)cc1,/,-0.1%,/,/,14.5%
COc1cc(Cl)nn(-c2ccccc2)c1=O,-2.6%,1.8%,0.8%,1.7%,9.7%
COc1ccc(CCNCc2cc(C)n(-c3ccc(OC)cc3)c2C)cc1,/,7.5%,/,/,-23.9%
C/C(=N\NC(=O)c1cccc(C)c1O)c1ccc(NC(=O)Cc2ccccc2)cc1,/,?,/,/,11.2µM*
Cc1ccc(/C=N/n2c(C3CCCCC3)n[nH]c2=S)cc1,/,7.08µM*,/,/,2.51µM*
C/C(=N\Nc1nc2ccccc2[nH]1)c1cc2ccccc2o1,?,3.55µM*,14.1µM*,?,4.47µM*
O=C(O)c1cc(-c2ccc(/C=C3/SC(=S)N(Cc4ccccc4)C3=O)o2)ccc1Cl,1.9%,-8.3%,10µM*,-6.2%,-2.1%
COc1ccc(Cl)cc1NC(=S)Nc1ccccc1F,-13.5%,?,4.0%,-13.5%,?
CCCC(=O)Nc1nnc(SCc2cc(=O)c3cc(C)ccc3[nH]2)s1,0.7%,/,3.1%,-10.4%,/
SMILES,Tau fluor cs,VP16 counter,Tau ThT inhib,Tau fibril FP,RORg inh
CN(C)CCCN(C(=O)c1ccc(S(=O)(=O)N2CCc3ccccc3C2)cc1)c1nc2ccc(F)cc2s1,/,11.2µM*,/,/,?
COc1ccc2nc(-n3c(O)c(C4=c5ccccc5=NC4=O)[nH]c3=S)sc2c1,8.91µM*[quencher],?,2.24µM*,?,12.6µM*
Cc1ccc(NCc2nc3ccccc3n2C)cc1C,/,-9.9%,/,/,-29.3%
NS(=O)(=O)c1ccc(NC(=S)NC(=O)c2ccc(Br)o2)cc1,-4.9%,-18.0%,-4.0%,?,-21.3%
COc1ccc(C2CC(=O)N3CN(c4ccc(C)c(Cl)c4)CSC3=C2C#N)cc1 (configuration not stated),-16.7%,12.6%,31.6µM*,?,-19.5%
O=C(CCOc1ccccc1)N(Cc1cccnc1)c1nc2c(F)cc(F)cc2s1,-19.9%,/,-20.5%,-13.8%,/
COc1cc(C(=O)NC(=S)Nc2cccc3nc(C)ccc23)cc(OC)c1OC,-3.2%,7.3%,-3.0%,-3.7%,-24.9%
Cn1c(CSc2nc3ccccc3s2)nc2ccccc21,-11.2%,?,?,4.0%,11.2µM*
CCOC(=O)N1CCN(CCC(=O)Nc2cccc(C)c2)CC1,/,-2.0%,/,/,-1.9%
CC(C)(C)c1ccc(C(=O)NC(=S)N2CCOCC2)cc1,/,1µM*,/,/,1.12µM*
C/C(CCC(C)C)=N\NC(=S)Nc1cc(S(=O)(=O)N2CCOCC2)ccc1N1CCOCC1,-8.4%,?,-2.1%,0.4%,11.2µM*
Cc1cn(C)c(CC(=O)NCc2ccc(F)cc2)c1C(=O)O,10.4%,/,7.4%,3.3%,/
CCc1ccccc1NC(=O)c1nc2nc(C)cc(C(F)F)n2n1,0.6%,/,-4.6%,-3.2%,/
COc1ccc(Cn2c(N)c(C#N)c3nc4ccccc4nc32)cc1,-22.7%,?,-23.2%,9.7%,1.9%
CCOC(=O)c1sc(=S)n(C)c1C,-5.9%,-0.4%,6.8%,-11.0%,5.4%
Fc1ccc2nc(Nc3nc4c(F)cc(F)cc4s3)sc2c1,?,6.31µM*,?,-17.5%,8.91µM*
O=C(NC(=S)N1CCN(C(c2ccccc2)c2ccccc2)CC1)c1ccc(S(=O)(=O)N2CCOCC2)cc1,-12.2%,0.0282µM*,-2.5%,3.9%,0.316µM*
N[C@@H](Cc1cc(I)c(Oc2ccc(O)cc2)c(I)c1)C(=O)O,-20.3%,/,-15.2%,-2.6%,/
CCC(C)N(C(=O)c1csnn1)C(C(=O)NCc1ccc(F)cc1)c1ccccc1F (configuration not stated),/,-15.9%,/,/,1.3%
Cc1nn(CC(=O)NCCc2ccc(Cl)cc2)c(=O)c2cc3cc(F)ccc3n12,-9.2%,/,-1.6%,-5.3%,/
O=C(Cc1ccc(Cl)cc1)Nc1ccncc1,-15.0%,2.82µM*,-8.8%,-4.9%,?
O=C(COc1ccccc1Cl)N1CCN(c2ccc(F)cc2)CC1,-8.9%,4.5%,-6.4%,4.3%,16.3%
COc1ccc(-c2[nH]c(-c3ccccc3)nc2SCC(=O)Nc2nccs2)cc1,-4.0%,2.4%,-2.3%,1.6%,-14.2%
COc1ccc(NS(=O)(=O)c2ccc3[nH]c4c(c3c2)CCCCC4)cc1,3.55µM*[quencher],/,?,-10.7%,/

# Bioassay records (PubChem BioAssay)
